{"source": "paper PMC8384837", "about": "“Expanding the binding specificity for RNA recognition by a PUF domain”", "assay_in_all_cases": "yeast three-hybrid, YBZ-1, SC-Leu-His + 0.5 mM 3-AT, 4 days", "conditions_in_all_cases": "tags: N-Gal4 AD-HA kept; label: inside an RPR1-promoter hybrid RNA with tandem MS2 sites; ssRNA", "key": {"PUM1 PUF domain R8-YFR": {"molecular_target": "PUM1 PUF domain R8-YFR (Homo sapiens, UniProt Q14671 828-1176, N1122Y;Y1123F;Q1126R)", "method_in_brief": "(§1)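 Matching RNA elements and Pumilio-1 PUF domain libraries, randomized at the three base-contacting residues of every repeat, were co-expressed from a centromeric plasmid in strain YBZ-1 (LexA–MS2 coat fusion, HIS3 reporter). The repeat regions were PCR-amplified and Illumina-sequenced from cells grown four days on SC-Leu (input) or SC-Leu-His + 0.5 mM 3-AT (selection). The interaction score is the log change in variant frequency from input to selection. It is computed in log2, with a pseudocount of 1 for absent variants.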"}, "PUM1 PUF domain R6-WWR": {"molecular_target": "T1, PUM1 PUF domain R6-WWR (Homo sapiens, UniProt Q14671 828-1176, N1043W;Y1044W;Q1047R)", "T1 sequence": "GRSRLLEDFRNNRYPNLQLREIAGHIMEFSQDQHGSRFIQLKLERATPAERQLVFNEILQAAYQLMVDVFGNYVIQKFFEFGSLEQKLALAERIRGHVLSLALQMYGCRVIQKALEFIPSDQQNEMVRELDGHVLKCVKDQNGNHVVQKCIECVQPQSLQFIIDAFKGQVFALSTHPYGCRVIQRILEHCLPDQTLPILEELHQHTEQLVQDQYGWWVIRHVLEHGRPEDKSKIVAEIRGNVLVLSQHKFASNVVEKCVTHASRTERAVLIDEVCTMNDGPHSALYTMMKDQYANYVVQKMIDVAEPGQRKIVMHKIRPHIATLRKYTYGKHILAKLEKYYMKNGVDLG", "method_in_brief": "as §1"}, "PUM1 PUF domain R5-KNQ": {"molecular_target": "PUM1 PUF domain R5-KNQ (Homo sapiens, UniProt Q14671 828-1176, C1007K;R1008N)", "method_in_brief": "as §1"}, "PUM1 PUF domain R1-VWR": {"molecular_target": "PUM1 PUF domain R1-VWR (Homo sapiens, UniProt Q14671 828-1176, S863V;R864W;Q867R)", "method_in_brief": "as §1"}, "PUM1 PUF domain R3-GCE": {"molecular_target": "PUM1 PUF domain R3-GCE (Homo sapiens, UniProt Q14671 828-1176, C935G;R936C;Q939E)", "method_in_brief": "as §1"}, "PUM1 PUF domain R1-SWD": {"molecular_target": "PUM1 PUF domain R1-SWD (Homo sapiens, UniProt Q14671 828-1176, R864W;Q867D)", "method_in_brief": "as §1"}, "PUM1 PUF domain R7-QCK": {"molecular_target": "PUM1 PUF domain R7-QCK (Homo sapiens, UniProt Q14671 828-1176, S1079Q;N1080C;E1083K)", "method_in_brief": "as §1"}}, "data": [{"sequence": "GGCUAGAACUAGUGGAUCCCCCGGCGCCCGGCGGCUCGAGCCCGGGUAAGCGUAAAUAGUCUGCAUGCCGCCGGGCGCCAUGCCUGCAGGUCGACUCUAGAAAACAUG", "values": [{"measurement": "binding signal", "setting": "PUM1 PUF domain R8-YFR", "result": "5.19 log2 enrichment (interaction score)"}]}, {"sequence": "GGCUAGAACUAGUGGAUCCCCCGGCGCCCGGCGGCUCGAGCCCGGGUAAGUGUAAAUAGUCUGCAUGCCGCCGGGCGCCAUGCCUGCAGGUCGACUCUAGAAAACAUG", "values": [{"measurement": "binding signal", "setting": "PUM1 PUF domain R8-YFR", "result": "5.17 log2 enrichment (interaction score)"}, {"measurement": "binding signal", "setting": "PUM1 PUF domain R6-WWR", "result": "5.15 log2 enrichment (interaction score)"}]}, {"sequence": "GGCUAGAACUAGUGGAUCCCCCGGCGCCCGGCGGCUCGAGCCCGGGUAAGUGAAAAUAGUCUGCAUGCCGCCGGGCGCCAUGCCUGCAGGUCGACUCUAGAAAACAUG", "values": [{"measurement": "binding signal", "setting": "PUM1 PUF domain R6-WWR", "result": "2.69 log2 enrichment (interaction score)"}]}, {"sequence": "GGCUAGAACUAGUGGAUCCCCCGGCGCCCGGCGGCUCGAGCCCGGGUAAGUGUUAAUAGUCUGCAUGCCGCCGGGCGCCAUGCCUGCAGGUCGACUCUAGAAAACAUG", "values": [{"measurement": "binding signal", "setting": "PUM1 PUF domain R5-KNQ", "result": "4.28 log2 enrichment (interaction score)"}]}, {"sequence": "GGCUAGAACUAGUGGAUCCCCCGGCGCCCGGCGGCUCGAGCCCGGGUAAGUGUAAAUCGUCUGCAUGCCGCCGGGCGCCAUGCCUGCAGGUCGACUCUAGAAAACAUG", "values": [{"measurement": "binding signal", "setting": "PUM1 PUF domain R1-VWR", "result": "1.8 log2 enrichment (interaction score)"}]}, {"sequence": "GGCUAGAACUAGUGGAUCCCCCGGCGCCCGGCGGCUCGAGCCCGGGUAAGUGUAAAUUGUCUGCAUGCCGCCGGGCGCCAUGCCUGCAGGUCGACUCUAGAAAACAUG", "values": [{"measurement": "binding signal", "setting": "PUM1 PUF domain R1-VWR", "result": "2.37 log2 enrichment (interaction score)"}]}, {"sequence": "GGCUAGAACUAGUGGAUCCCCCGGCGCCCGGCGGCUCGAGCCCGGGUAAGUGUAAGUAGUCUGCAUGCCGCCGGGCGCCAUGCCUGCAGGUCGACUCUAGAAAACAUG", "values": [{"measurement": "binding signal", "setting": "PUM1 PUF domain R3-GCE", "result": "4.51 log2 enrichment (interaction score)"}]}, {"sequence": "GGCUAGAACUAGUGGAUCCCCCGGCGCCCGGCGGCUCGAGCCCGGGUAAGUGUAAAUGGUCUGCAUGCCGCCGGGCGCCAUGCCUGCAGGUCGACUCUAGAAAACAUG", "values": [{"measurement": "binding signal", "setting": "PUM1 PUF domain R1-SWD", "result": "4.27 log2 enrichment (interaction score)"}]}, {"sequence": "GGCUAGAACUAGUGGAUCCCCCGGCGCCCGGCGGCUCGAGCCCGGGUAAGUCUAAAUAGUCUGCAUGCCGCCGGGCGCCAUGCCUGCAGGUCGACUCUAGAAAACAUG", "values": [{"measurement": "binding signal", "setting": "PUM1 PUF domain R7-QCK", "result": "3.12 log2 enrichment (interaction score)"}]}]}
